From PubChem BioAssay
Most compounds without a hit are left out; they make up all but 1.3% or so of the library.
Giardia kill: Small Molecules that selectively kill Giardia lamblia: qHTS. 340,000 tested, 0.15% active. Giardia lamblia trophozoite viability. activity change, % at 7.66 µM, hits read low. AID 540267, 2011; in the data active = activity change below about -80%; inconclusive = between about -30% and that limit;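 also: parasites exposed to compound for two days anaerobically before the ATP read; % is scaled to controls: 0 for no effect and ±100 for the full control effect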
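Killing of trophozoites was scored by loss of ATP luminescence after a 48 hrs anaerobic exposure to compounds at 37 deg C, using 100 cells per well.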
PINK1 expr mod: A Quantitative High throughput Screen to Identify Chemical Modulators of PINK1 Expression; PINK1 immunofluorescence, high-content cytometry, 24 h; Potency, µM (highest dose often 76.6 µM), inactives show at the top dose activation (PINK1 increase), usual class: activators; 410,000 tested, 0.2% active; active = well fitted activation curve with a large enough effect; inconclusive = small, poorly fitted or top-dose-only effect; cell line not stated here; also: potency is read from the fitted curve at half-maximal effect; % of control where 0% means no effect; nearly all actives have a fitted effect of over 65% in size
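Decision-based qHTS: stable cells, 24 h exposure to five compound concentrations, CCCP as control. Fixed cells stained for PINK1 plus nuclear, mitochondrial and cell markers, cytometer read.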
12-LOX inh: Primary qHTS assay for inhibitors of human arachidonate 12S-lipoxygenase (ALOX12): Round 2 | purified 12hLO, xylenol orange hydroperoxide absorbance | Potency, µM (doses to about 108 µM), for the others: top-dose activity change, negative = inhibition, usual class: inhibitors | 580,000 tested, 1.1% active | AID 1671190, 2021; also: potency is read from the fitted curve at half-maximal effect; % is scaled to controls: 0 for no effect and ±100 for the full control effect
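Purified human 12hLO (150 nM final) in 25 mM Hepes, 0.01% Triton X-100, pH 7.0 was preincubated 15 min at room temperature with compound. Then 40 uM arachidonic acid was added, 30 min. Hydroperoxide was read by Fe-XO absorbance ratio 573/405 nm.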
ERG-DNA inh: qHTS for Small Molecule Inhibitors of the ERG Ets/DNA interaction; 370,000 tested, 0.028% active; Potency, µM (top dose mostly 76.9 µM), without a hit: at the top dose FP activity, negative = inhibition, hits mostly inhibitors; fluorescence polarization, His-ERG Ets domain / labelled DNA; Transcriptional regulator ERG (Homo sapiens), P11308; active = well fitted inhibition curve with a large enough effect in the polarisation, with a control signal flat; inconclusive = small, poorly fitted or top-dose-only effect, or effect the other way, or a change in a side signal; inactive = no such curve, though single readings can be large or run the other way; the % refers to the polarisation;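 also: polarization taken with two DNA probes labelled with fluorescein and Texas red; potency is read from the fitted curve at half-maximal effect; % of control where 0% means no effect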
Target sequence (P11308 whole entry, looked up, the tested form may be a part): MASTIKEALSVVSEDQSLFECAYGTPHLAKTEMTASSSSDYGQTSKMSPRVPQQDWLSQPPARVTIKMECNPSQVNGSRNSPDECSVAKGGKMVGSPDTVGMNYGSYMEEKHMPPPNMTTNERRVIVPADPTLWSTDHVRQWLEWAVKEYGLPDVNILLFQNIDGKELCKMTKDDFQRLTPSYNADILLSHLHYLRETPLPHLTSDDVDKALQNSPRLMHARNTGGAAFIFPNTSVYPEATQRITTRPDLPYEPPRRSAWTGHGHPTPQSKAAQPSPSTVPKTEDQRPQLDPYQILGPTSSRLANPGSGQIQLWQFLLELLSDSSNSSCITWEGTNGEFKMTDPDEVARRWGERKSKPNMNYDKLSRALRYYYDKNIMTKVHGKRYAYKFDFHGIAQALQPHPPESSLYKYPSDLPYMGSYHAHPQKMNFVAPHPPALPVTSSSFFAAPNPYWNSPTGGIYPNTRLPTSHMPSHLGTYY
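His-tagged ERG Ets domain (1 uM in the protein solution; 300mM KCl, 50mM Tris-HCl, 1mM EDTA, 1mM DTT, pH 7.5) received compound, then a probe mix of 5 nM fluorescein-DNA and 100nM Texas-615-DNA. Fluorescence polarization was read for both dyes.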
PTHR1 agonist: qHTS for PTHR1 Agonists: Primary Screen; Potency, µM (highest dose often 115 µM), for inactives: at the highest dose activation, actives largely listed as activators; Parathyroid hormone/parathyroid hormone-related peptide receptor (Homo sapiens), Q03431; AID 743266, 2014; HEK293 GP2 PTHR1 cells, GloSensor cAMP luminescence, 1 h; 410,000 tested, 0.075% active; also: potency is read from the fitted curve at half-maximal effect; nearly all actives have a fitted effect of over 55% in size
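HEK-293-derived GP2 cells expressing PTHR1 and a GloSensor cAMP reporter, 3,000/well, plated overnight, given luciferin plus IBMX (each 0.5 mM as added) for 1 h at 37 °C, then compound for 1 h at 37 °C. Luminescence was read after 15 min at room temperature.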
miR-21 act: qHTS Assay for Modulators of miRNAs and/orActivators of miR-21; HeLa miR-21 FLuc reporter, luciferase, 48 h; 340,000 tested, under 10 active; AID 2288, 2010; Potency, µM (titrated, usually from 38.3 µM), for inactives: top-dose activity change, positive = activation, actives largely listed as activators;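 also: % of control where 0% means no effect; miR-21 action dims this reporter so a rising signal means less miR-21 action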
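Luminescence from a firefly luciferase reporter carrying a miR-21 binding site downstream, stably expressed under a CMV promoter in HeLa cells that make miR-21 endogenously, reports miRNA modulation after 48 h compound exposure up to approximately 40uM final.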
Numbers without * were called inactive; i = inactive; ? = inconclusive; · = no result shown; ! = repeats disagree; [ ] = another dose, or the depositor's remark. Unless noted, calls follow the shape of the dose curve; as a rule, active = well fitted curve in the direction sought with a large enough effect; inconclusive = small, poorly fitted or top-dose-only effect, or another doubt; inactive = no such curve, though single readings can be large; an effect the other way counts as inactive or inconclusive.

SMILES	Giardia kill	PINK1 expr mod	12-LOX inh	ERG-DNA inh	PTHR1 agonist	miR-21 act
Cc1ccccc1NC(=O)c1cc(C(=O)c2cc(Cl)ccc2O)cn(-c2ccccc2C)c1=O	-12	16µM*	-13%	2%	-32%	24%
c1ccc2cc(CNC3CC3)ccc2c1	·	·	-30%	·	·	·
CS(=O)(=O)Nc1cccc(-c2nc(-n3ccnc3)c3ccccc3n2)c1	·	-1%	?	·	·	·
O=C(O)c1ccc(Nc2ncc3c(n2)-c2ccc(Cl)cc2C(c2c(F)cccc2F)=NC3)cc1	·	·	15µM*	·	·	·
O=C(Nc1nccs1)C1C2CC3OC(=O)C1C3C2 (stereo not given)	-7	0%	-1%	-1%	i	-2%
COc1ccc(NC(=O)c2cc3cc(OC)ccc3oc2=O)cc1	3	25µM*	7%	-13%	-16%	·
Cc1ccc2nc(CO[C@H]3CN(C4CCCCC4)C[C@H]3F)[nH]c2c1	·	·	79%[176 µM]	·	·	·
COc1ccc(/C=C2\CCn3c2nc2cc(C(=O)O)ccc2c3=O)cc1O	13	4%	-27%	10%	26%	-2%
Cc1ccc(NC(=O)c2cc(-c3ccc(C)o3)nc3ccccc23)cc1	-17	·	4.5µM*	·	-7%[57.5 µM]	-13%
COC(=O)c1cc(-c2ccc(F)cc2)n(-c2ccccc2)n1	11	1%	6%	-4%	-8%	-6%
COc1ccc(C(C(=O)NC2CCCC2)N(C(=O)c2snc(-c3ccc(F)cc3)c2N)c2ccc(F)cc2)cc1 (stereo not given)	-1	16µM*	-2%	-6%	i	-9%
O=Cc1cnc(N2CCN(c3ccccc3)CC2)s1	27	0%	0%	9%	i	-27%
O=C(CCN1CCC(c2ccccc2)C1)c1ccccc1 (stereo not given)	-13	4%[38.3 µM]	?	-3%	-25%[57.5 µM]	-6%
CCc1ccc(-c2c(C)sc(N)c2C#N)cc1	·	·	28µM*	·	·	·
FC(F)(F)c1ccccc1-c1nccc(NCc2cccs2)n1	·	-1%	?	·	·	·
O=C(CC12CC3CC(CC(C3)C1)C2)NC(=S)NCc1ccccc1	-1	11%	28µM*	-3%	i	-5%
CCCc1cc(=O)[nH]c(SCC(=O)Nc2sc3c(c2C#N)CCC(C)C3)n1 (stereo not given)	-18	1%	40µM*	-2%	-22%	-26%
CNC(=O)c1sc(-c2ccccc2)nc1C	20	3%	7%	2%	-18%[57.5 µM]	-56%
CCc1ccccc1N(C)C(=O)c1sc2nc3n(c(=O)c2c1C)CCCCC3	·	-1%	2%	-6%	i	1%
Cc1ccc(-c2cc(C(=O)Nc3cc(F)ccc3F)c3ccccc3n2)o1	·	·	7.9µM*	·	·	·
CCCCc1ccc(NC(=S)Nc2ccc(Nc3ccc(OC)cc3)cc2)cc1	26	16%	35µM*	-13%	6%	3%
N#CC(C#N)=Cc1cnc(N2CCN(c3ccccc3)CC2)s1	-1	32µM*	16%	3%	-9%	-10%
O=C(NCCc1ccccc1)c1ccc2c(c1)OCCCO2	-89*	0%	?	6%	-5%	?
CCOc1ccc(-c2c(C)nn3c(C)c(C(=O)NCc4cccc(OC)c4)cnc23)cc1OCC	·	3%	-20%	0%	-11%	5%
C=CCn1c(SCC(=O)NCC)nc2sc3c(c2c1=O)CCC3	-3	5%	?	6%	-16%	-2%
SMILES	Giardia kill	PINK1 expr mod	12-LOX inh	ERG-DNA inh	PTHR1 agonist	miR-21 act
Cc1ccc(-c2cc(C(=O)N3CCN(c4ccccc4O)CC3)c3ccccc3n2)o1	-13	-1%	?	5%	-18%	-16%
COc1cc(-c2cc(C(=O)Nc3cccc(C(C)=O)c3)c3ccccc3n2)cc(OC)c1OC	-9	4%	15%	1%	i	19%
COc1ccc(C(=O)NC(=S)NCc2cccnc2)cc1OC	-8	-3%	?	-2%	-1%	1%
NC(N)=N/N=C/c1cc([N+](=O)[O-])ccc1O	-16	2%	-16%	-1%	-12%	-16%
O=c1c2cc3c(cc2nc2sc(Nc4ccc(F)cc4F)nn12)OCO3	·	1%	-23%	9%	i	-15%
CC1CCCN(c2ccc(/C=C(\C#N)c3nn(-c4ccccc4)c(N)c3C#N)cc2[N+](=O)[O-])C1 (stereo not given)	18	1%	11%	-18%	i	9%
CNC(=O)c1ccc(N2C(=S)N(c3ccc(C#N)c(C(F)(F)F)c3)C(=O)C2(C)C)cc1F	·	·	-7%[57.4 µM]	·	·	·
CCOC(=O)N1CCN(C(=O)CCN2C(=O)/C(=C\c3ccc(OC)c(OC)c3)SC2=S)CC1	·	32µM*	0%	·	-7%	·
